Only some compounds are listed: those with a hit (about 3.6% of all), similar ones and a draw of the others.
Autofluor counter – compound fluorescence in toxin protease inhibitor counterscreen; compound autofluorescence counterscreen, microsphere flow cytometry; stronger effect = higher value; fluorescence intensity (concentration not given with the values); 360,000 compounds, 3.1% hits; in the data active means fluorescence intensity above about 16000; inconclusive means no clear call, values can overlap the other calls
MazF activator – activators of E. coli MazEF toxin-antitoxin RNase. P0AE70. FAM/BHQ RNA-DNA oligo cleavage fluorescence, 5 h. activation, % at 20 µM. 350,000 compounds, 0.32% hits; in the data active means activation above about 50%
BoNT F protease – blocks Botulinum neurotoxin F light chain protease; Multiplex microsphere protease cleavage assay, flow cytometry; inhibition, % at 10 µM; 360,000 compounds, 0.22% hits; in the data active means inhibition above about 35%, passing the limit was not always enough; inconclusive means no clear call, values can overlap the other calls
Anthrax LF inh2 – inhibitors of Bacillus anthracis lethal factor protease | multiplex microsphere protease cleavage assay, LF | inhibition, % at 10 µM | 360,000 compounds, 0.12% hits | AID 588501
BoNT-A LC inh2 – blocks Botulinum neurotoxin A light chain protease | multiplex microsphere protease substrate cleavage, flow cytometry | inhibition, % at 10 µM | 360,000 compounds, 0.17% hits
Numbers stand for hits; – = inactive; ? = inconclusive; · = no result given. Unless noted, no stated cut-off is given here; in the data, active means inhibition above about 30%; inconclusive means no clear call, values can overlap the other calls; inactive means below that.

SMILES | Autofluor counter | MazF activator | BoNT F protease | Anthrax LF inh2 | BoNT-A LC inh2
CCS(=O)(=O)N1Cc2ccccc2CC1C(=O)Nc1ccc(F)cc1 (stereo not given) | – | – | – | – | –
Cc1c(C(=O)N2CCOCC2)oc2c1C(=O)CC(C)(C)C2 | – | – | – | – | –
Cc1ccc(CNC(=O)c2cccc(-n3cnnn3)c2)cc1 | 23751 | – | – | – | –
Cc1ccc2occ(/C=N/NC(=O)c3ccc(Cl)cc3)c(=O)c2c1 | – | – | – | – | –
Cc1cc(N2CCOCC2)nc2ccc(NC(=O)CCC(=O)N3CCCCC3)cc12 | 23643 | – | – | – | –
O=c1c2ccccc2[se]n1-c1ccccc1 | – | – | 38 | – | 81
CCOC(=O)c1ccc(NC(=O)c2ccccc2[N+](=O)[O-])cc1 | – | – | – | – | –
CCn1c(SCC(=O)c2c[nH]c3ccccc23)nnc1-c1cccs1 | · | – | · | · | ·
O=C(O)c1cc(Nc2nc(N3CCOCC3)nc(N3CCOCC3)n2)ccc1Cl | – | – | – | – | –
CC1ON=C(c2ccc(F)cc2)NC1=O (stereo not given) | – | · | – | – | –
CCN(CC)c1ccc2cc(-c3nnc(-c4ccccc4)o3)c(=O)oc2c1 | – | 900 | – | – | –
Cc1ccc(N2C(=O)CC3(CCCC3)CC2=O)cc1 | – | – | ? | 32 | –
CN(C)CCOCCP(=O)(c1ccccc1)c1ccccc1 | 23350 | – | – | – | –
CC(C)(C)c1ccc(OCC(=O)NC2CCS(=O)(=O)C2)cc1 (stereo not given) | 19473 | – | – | – | ?
COC(=O)C12CCC(C)(c3nc4ccccc4nc31)C2(C)C (stereo not given) | – | – | – | – | –
CNC(=O)NC(=O)C(OC(=O)CCNS(=O)(=O)c1ccccc1)c1ccccc1 (stereo not given) | 18283 | – | – | – | –
COC(=O)c1ccc(-n2cncn2)c(F)c1 | 23526 | – | – | – | ?
COC(=O)c1ccc(C)c(NC(=O)c2nn(C)c(=O)c3ccccc23)c1 | 22678 | – | – | – | ?
Cc1ccc(NC(=O)Cn2cccc2)c(Br)c1 | 23334 | – | – | – | –
O=C(NCCCNc1ccc(C(F)(F)F)cc1[N+](=O)[O-])c1ccc(F)cc1 | – | 62 | – | – | –
Cc1ccc(-c2nc(CS(=O)CC(=O)N3CCC4(CC3)OCCO4)c(C)o2)cc1 (stereo not given) | 21619 | · | – | – | –
CCOc1ccc(Oc2ccccc2NS(=O)(=O)c2ccc(CCC(=O)O)cc2)cc1 | – | – | – | – | –
COc1ccccc1C(CNC(=O)C1CCN(C(=O)Nc2ccccc2)CC1)N1CCCC1 (stereo not given) | – | – | – | – | –
COc1ccc(-c2cn3c(C)c(C(=O)Nc4ccncc4)sc3n2)cc1 | – | – | – | – | –
COCCCn1c(SCc2nc3ccccc3c(=O)[nH]2)nc2ccccc2c1=O | – | – | – | – | –
SMILES | Autofluor counter | MazF activator | BoNT F protease | Anthrax LF inh2 | BoNT-A LC inh2
O=C(CSc1nnc(CNC(=O)c2ccco2)o1)Nc1ccccc1F | – | – | – | – | –
O=C1CN(C(=O)COC(=O)c2oc3ccccc3c2COc2ccccc2)c2ccccc2N1 | 22869 | – | – | – | –
Cc1nn(-c2ccc(F)cc2F)c2c1-c1nc(N3CCCC3)ncc1CC2 | 23757 | – | – | – | ?
CCc1nnc(NC(=O)CSc2ncnc3scc(-c4ccc(C)cc4)c23)s1 | – | 85.7 | – | – | –
CC(C)Oc1ccc(C(=O)NCc2cccs2)cc1 | 23288 | – | – | – | ?
COc1cccc(C(=O)NCC2CCN(c3ccc(S(=O)(=O)N4CCOCC4)cc3)CC2)c1 | – | – | – | – | –
CCN(CC)S(=O)(=O)c1ccc2c(c1)N(CC(=O)NCc1ccccn1)C(=O)CO2 | – | – | – | – | –
O=C(CSc1ncnc2nc[nH]c12)N1CCN(c2ccc(Cl)cc2)CC1 | 16576 | – | – | – | –
O=C(c1cccn2c(=O)c3cc(Cl)ccc3nc12)N1CCN(Cc2ccc3c(c2)OCO3)CC1 | 16508 | – | – | – | –
CCOc1cc(C(=O)OCC(=O)Nc2cc(C)on2)cc(OCC)c1OCC | 22120 | – | – | – | –
Cc1noc(NS(=O)(=O)c2ccc(N/C=C/C(=O)c3ccncc3)cc2)c1C | 16425 | – | – | – | ?
Cn1c(Cc2ccccc2)nnc1SCC(=O)Nc1ccccc1 | – | – | – | – | –
CC(C)CC(=O)NCCc1ccncc1 | 22906 | – | – | – | –
COc1ccc(C(=O)N/N=C\c2coc3ccc(C)cc3c2=O)cc1 | ? | 75 | – | – | –
CCSC1=C(C#N)C2(CCCCC2)C(C#N)C(=O)N1 (stereo not given) | 20210 | – | – | – | ?
CSc1ccccc1NS(=O)(=O)c1ccc2c(c1)OCCO2 | 20835 | – | – | – | –
COc1ccc(CNc2nc3ccccc3n2C)c(OC)c1 | – | – | – | – | –
CN1C(C)(C)CC(O)(C(=O)O)CC1(C)C | – | · | – | – | –
Cc1ccc2c(c1)CCCN2C(=O)c1cc2ccccc2oc1=O | 16268 | – | – | – | ?
CCOc1ccc(NC(=O)c2nnn(CC(=O)Nc3ccccc3OC)c2N)cc1 | – | – | 36 | – | –
O=C(NCc1cccnc1)/C(=C/c1ccc(-c2cccc(C(F)(F)F)c2)o1)NC(=O)c1ccccc1 | 22544 | – | – | – | ?
Cc1ccccc1CN(C)C(=O)[C@H](Cc1ccccc1)NC(=O)c1ccco1 | – | – | – | – | –
C=CCOC(=O)c1sc(NC(=O)c2ccco2)nc1C | 19408 | – | – | – | –
CCOC1=C2[C@@H](CN(S(=O)(=O)c3ccc(C)cc3)[C@H]2c2ccc(Cl)cc2)[C@H]2C(=O)N(c3ccccc3)C(=O)[C@H]2C1 | – | · | – | – | –
O=C(O)C1CCCCC1C(=O)NCCC(c1ccccc1)c1ccccc1 (stereo not given) | – | – | – | – | –
SMILES | Autofluor counter | MazF activator | BoNT F protease | Anthrax LF inh2 | BoNT-A LC inh2
COc1cccc(CN2CCC2(C)C(=O)Nc2ccc3c(c2)OCO3)c1F (stereo not given) | – | · | – | – | –
Cc1onc(-c2ccccc2)c1C(=O)Oc1cccnc1 | 21663 | – | – | – | –
CCOC(=O)c1cnc(-n2nc(C)cc2C)nc1N1CCOCC1 | 23062 | – | – | – | –
Clc1ccc(-c2nc3c4ccccc4ccn3c2Cc2ccccc2)cc1 | – | – | – | – | –
COc1ccc(N2CCN(C(=O)C3CCN(S(=O)(=O)c4cccs4)CC3)CC2)cc1 | – | – | – | – | –
Cc1cc(C)nc(SCC(=O)Nc2ncc3c(n2)CC(C)(C)CC3=O)n1 | 20783 | – | – | – | –
Cc1cc(C)c(-c2cc(C(F)(F)F)no2)c(=O)[nH]1 | 17034 | – | – | – | ?
CC(Oc1ccccc1)c1ccnc2nc(/N=C/N(C)C)nn12 (stereo not given) | 21790 | – | – | – | ?
O=[N+]([O-])C(/C=C(/Cl)[N+](=O)[O-])=C(N1CCCCC1)N1CCCCC1 | ? | – | ? | – | –
